28 compounds from PubChem BioAssay (NCATS) can be followed below.

A short description of experiment [1]: qHTS of pediatric cancer cell lines to identify multiple opportunities for drug repurposing: Primary screen for NB1643 cells (AID 1347099). Further: nearly all actives have a fitted effect of over 50% in size. Further: potency means the concentration at half of the fitted maximal effect. The essentials: (§1)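 Quantitative HTS format: each compound titrated (MIPE 11 points from 0.78 nM, NPC 8 points from 0.59 nM) onto cells plated 5 hours earlier. After 48 h at 37 degrees C, CellTiter-Glo luminescence was recorded.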
For orientation: In qHTS, concentration-response curves come from the screen itself.

Experiment [2] is described as follows: qHTS of pediatric cancer cell lines to identify multiple opportunities for drug repurposing: Primary screen for LAN-5 cells (AID 1347100). Further: potency means the concentration at half of the fitted maximal effect. The essentials:
(§2)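 Viability after 48 h compound treatment at 37C, 500-1,000 cells/well, read as ATP luminescence with CellTiter-Glo. Primary screens used 11-point (MIPE, 0.78 nM-46 µM) or 8-point (NPC, 0.59 nM-46 µM) final concentrations; follow-up screens used 11-point dilutions.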

Experiment [3] can be described thus: qHTS of pediatric cancer cell lines to identify multiple opportunities for drug repurposing: Primary screen for BT-12 cells (AID 1347101). Further: nearly all actives have a fitted effect of over 25% in size. Further: potency means the concentration at half of the fitted maximal effect. The essentials:
(§3)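 Cells (500-1,000/well) rested 5 h, then received compounds for 48 h; metabolically active cells were measured by CellTiter-Glo luminescence. Final concentrations spanned up to 46 µM (MIPE, 11-point) or 0.59 nM-46 µM (NPC, 8-point) in primary screens, 11-point in follow-ups.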

Experiment [4] in a line: qHTS of pediatric cancer cell lines to identify multiple opportunities for drug repurposing: Primary screen for Rh18 cells (AID 1347102). Further: nearly all actives have a fitted effect of over 65% in size. Further: potency means the concentration at half of the fitted maximal effect. In outline:
as §2

Experiment [5] in a line: qHTS of pediatric cancer cell lines to identify multiple opportunities for drug repurposing: Primary screen for OHS-50 cells (AID 1347103). Further: nearly all actives have a fitted effect of over 40% in size. Further: potency means the concentration at half of the fitted maximal effect. In outline: as §3
Experiment [6] can be described thus: qHTS of pediatric cancer cell lines to identify multiple opportunities for drug repurposing: Primary screen for RD cells (AID 1347104). Further: nearly all actives have a fitted effect of over 55% in size. Further: potency means the concentration at half of the fitted maximal effect. The essentials: as §1
Experiment [7] is described as follows: qHTS of pediatric cancer cell lines to identify multiple opportunities for drug repurposing: Primary screen for MG 63 (6-TG R) cells (AID 1347105). Further: nearly all actives have a fitted effect of over 50% in size. The essentials:
as §1

The nature of experiment [8]: qHTS of pediatric cancer cell lines to identify multiple opportunities for drug repurposing: Primary screen for Rh30 cells (AID 1347107). Further: series mostly up to about 46 µM; nearly all actives have a fitted effect of over 75% in size. In outline:
as §2

A short description of experiment [9]: qHTS of pediatric cancer cell lines to identify multiple opportunities for drug repurposing: Primary screen for SK-N-SH cells (AID 1347098). Further: nearly all actives have a fitted effect of over 65% in size. Further: potency means the concentration at half of the fitted maximal effect. The essentials: as §3
Experiment [10] is described as follows: qHTS of pediatric cancer cell lines to identify multiple opportunities for drug repurposing: Primary screen for control Hh wild type fibroblast cells (AID 1347106).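 Further: series mostly up to about 46 µM; a drop in luminescence marks cytotoxicity and a rise apparent proliferation; nearly all actives have a fitted effect of over 55% in size.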 The essentials: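 Cells (500-1,000/well) in growth media were settled 5 h at 37 degrees C, then given compounds for 48 h. Viability was read as CellTiter-Glo luminescence. Primary runs used MIPE at 11 points (0.78 nM-46 µM) and NPC at 8 points (0.59 nM-46 µM); follow-ups used 11 points.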

The structures appear in SMILES notation. “And” between values parts separate entries of the source, which are not always exact repeats. Equal entries are not always repeated. Results filed as inconclusive are left out. The source made the active and inactive calls. The call rests on the fitted dose curve; in most records, active means well fitted curve in the direction sought with a large enough effect; inconclusive means small, poorly fitted or top-dose-only effect, or another doubt; inactive means no such curve, though single readings can be large; an effect the other way counts as inactive or inconclusive.

For `CC(Cc1ccccc1)NCCCCl` (centres undefined), the Potency entry in [1], in [2], in experiment [3], in [4], in [5] and in [6] was “inactive” in each case. Besides, the Potency entry in experiment [7] and in experiment [8] was “inactive” in each case.

With `C[C@@H]1C[C@@H]([C@H](O)CC2CC(=O)NC(=O)C2)C(=O)[C@@H](C)C1`, the Potency in [9] is 4.86 µM (active) and 8.57 µM (active); in [3], 777 nM (active) and 611 nM (active); in experiment [5] it was 276 nM (active) and 137 nM (active); in experiment [6], 473 nM (active) and 235 nM (active). Also, the Potency entry in experiment [10] and in [8] was “inactive” in each case.

As for `COP(=S)(OC)Oc1ccc(Sc2ccc(OP(=S)(OC)OC)cc2)cc1`, the Potency entry in experiment [1], in experiment [2], in experiment [3], in experiment [4], in [5] and in [6] was “inactive” in each case. The Potency entry in experiment [7] and in experiment [8] was “inactive” throughout.

With `Nc1ccc(Cl)cc1C(=O)c1ccccc1F`, the Potency result in [1], in [2], in experiment [3], in experiment [4], in experiment [6] and in experiment [10] was “inactive” each time. For the same compound, the Potency entry in experiment [8] was “inactive”.

As to `COP(=O)(OC)C(O)C(Cl)(Cl)Cl` (centres undefined), the Potency entry in experiment [1], in [2], in [3], in experiment [4], in [5] and in experiment [6] was “inactive” in each case. Moreover, the Potency result in [10] and in [8] was “inactive” throughout.

For the compound `CCOP(=S)(OCC)O/N=C(\C#N)c1ccccc1`, the Potency result in experiment [1], in [2], in [3], in [4], in [5] and in experiment [6] was “inactive” each time. Further, the Potency entry in experiment [7], in experiment [10] and in experiment [8] was “inactive” each time.

With `ClCc1cccc(Cl)c1`, the Potency result in experiment [1], in [2], in [3], in [4], in [5] and in experiment [6] was “inactive” each time. The Potency entry in [7], in experiment [10] and in experiment [8] was “inactive” in each case.

Turning to `CN1CCC(N(Cc2ccccc2)c2ccccc2)CC1`, the Potency result in experiment [1], in experiment [2], in experiment [3], in experiment [4], in [10] and in experiment [8] was “inactive” each time.

Take `CC[n+]1c(-c2ccccc2)c2cc(N)ccc2c2ccc(N)cc21`: the Potency in [1] was 11.9 µM (active); in [2] it was 0.944 µM (active); in experiment [3] it was 3.09 µM (active); in experiment [4], 11.9 µM (active); in experiment [5], 1.55 µM (active); in experiment [6] it was 13.3 µM (active).

As for `Cc1cccc(Cc2cnc[nH]2)c1C`, the Potency entry in [1], in experiment [2], in [3], in experiment [4], in experiment [6] and in experiment [10] was “inactive” throughout. In experiment [8], the Potency result was “inactive”.

With `COc1cc(CC(C)N)cc2c1OCO2` (centres undefined), the Potency result in experiment [1], in experiment [2], in experiment [3], in [4], in experiment [6] and in [7] was “inactive” each time. Also, the Potency result in experiment [10] was “inactive”.

For `CC(C)=C[C@@H]1[C@@H](C(=O)OCc2coc(Cc3ccccc3)c2)C1(C)C`, the Potency entry in experiment [1], in [2], in experiment [3], in [4], in experiment [6] and in [10] was “inactive” throughout. The Potency result in experiment [8] was “inactive”.

As to `CC1=C2[C@H]3OC(=O)[C@@H](C)[C@@H]3CC[C@@]2(C)C=CC1=O`, the Potency entry in experiment [1], in [2], in experiment [3], in [4], in experiment [5] and in experiment [6] was “inactive” each time. In addition, in experiment [10], the Potency entry was “inactive”.

As to `O=C(N[C@@H]1N=C(c2ccccc2F)c2cccc3c2N(CC3)C1=O)c1cc2ccccc2[nH]1`, the Potency entry in [1], in [2], in [3], in experiment [4], in experiment [5] and in [6] was “inactive” throughout. The Potency entry in experiment [10] and in experiment [8] was “inactive” in each case.

In the case of `c1cc2c(c(N3CCNCC3)c1)OCCO2`, the Potency result in experiment [1], in experiment [2], in [3], in experiment [4], in experiment [5] and in [6] was “inactive” in each case. The Potency entry in experiment [7] and in experiment [10] was “inactive” in each case.

For the compound `CN(C)CCc1c[nH]c2ccc(O)cc12`, the Potency entry in experiment [1], in experiment [2], in experiment [3], in experiment [4], in [5] and in [7] was “inactive” each time. Besides, the Potency entry in [10] and in experiment [8] was “inactive” throughout.

As to `COP(=S)(OC)Oc1ccc(S(N)(=O)=O)cc1`, the Potency entry in experiment [1], in [2], in experiment [3], in experiment [4], in experiment [5] and in [6] was “inactive” in each case. Besides, the Potency result in [7], in experiment [10] and in experiment [8] was “inactive” throughout.

For `Cc1ncc2n1-c1ccc(Cl)cc1C(c1ccccc1F)=NC2`, the Potency entry in experiment [9], in experiment [3], in experiment [4], in [6] and in [8] was “inactive” in each case.

With `C[C@]12CC[C@H]3[C@@H](CCC4=CC(=O)CC[C@@H]43)[C@@H]1CC[C@@H]2O`, the Potency entry in experiment [1], in experiment [2], in [3], in experiment [4], in [6] and in experiment [7] was “inactive” each time. Also, the Potency entry in [10] and in experiment [8] was “inactive” throughout.

As to `CCC1(c2cccc(O)c2)CCCCN(C)C1` (centres undefined), the Potency entry in experiment [1], in [2], in experiment [3], in [4], in [5] and in [6] was “inactive” in each case. For the same compound, the Potency result in experiment [10] is “inactive”.

Consider `Cc1c(Cl)c(=O)oc2cc(OP(=O)(OCCCl)OCCCl)ccc12`, for which the Potency entry in experiment [1], in experiment [2], in experiment [3], in experiment [4], in experiment [5] and in experiment [6] was “inactive” each time. Besides, the Potency entry in experiment [7], in experiment [10] and in experiment [8] was “inactive” in each case.

In the case of `CN1CCc2cc(Cl)c(O)cc2[C@H]2c3ccccc3CC[C@@H]21`, the Potency entry in [1], in [2], in experiment [3], in [4], in experiment [6] and in [8] was “inactive” each time.

Take `CC[C@H](O)C(C[C@H](C)N(C)C)(c1ccccc1)c1ccccc1`: the Potency entry in experiment [1], in experiment [2], in experiment [3], in experiment [4], in experiment [5] and in experiment [10] was “inactive” throughout.

With `NCc1cccnc1`, the Potency result in experiment [1], in experiment [2], in [3], in experiment [4], in experiment [5] and in experiment [6] was “inactive” in each case. The Potency result in [7], in experiment [10] and in experiment [8] was “inactive” throughout.

On to `CCN(Cc1ccc(Cl)nc1)/C(=C/[N+](=O)[O-])NC`, for which the Potency result in experiment [1], in experiment [2], in [3], in experiment [4], in experiment [5] and in experiment [6] was “inactive” in each case. Further, the Potency entry in experiment [7] is “inactive”.

For the compound `CCC1(c2ccccc2)CCC(=O)NC1=O` (centres undefined), the Potency result in experiment [1], in experiment [2], in experiment [3], in experiment [4], in experiment [5] and in [6] was “inactive” throughout. Also, the Potency entry in experiment [7], in [10] and in experiment [8] was “inactive” each time.

In the case of `CCC(=O)OC1(c2ccccc2)CCN(C)CC1`, the Potency entry in [1], in experiment [2], in experiment [3], in experiment [4], in experiment [6] and in experiment [7] was “inactive” in each case. In addition, the Potency entry in experiment [8] is “inactive”.

For the compound `c1ccc2nc(N3CCNCC3)ccc2c1`, the Potency result in experiment [1], in experiment [2], in experiment [3], in experiment [4], in [5] and in [6] was “inactive” each time. The Potency entry in experiment [10] and in experiment [8] was “inactive” throughout.
